{"source": "PubChem BioAssay (NCATS)", "note": "Records with an inconclusive call do not appear. Active and inactive are the calls of the source. Unless noted, calls follow the shape of the dose curve; as a rule, active = well fitted inhibition curve with a large enough effect; inconclusive = small, poorly fitted or top-dose-only effect; inactive = flat fitted curve, though single readings scatter."}
{"target": "Phospholipid hydroperoxide glutathione peroxidase GPX4 (Homo sapiens) (UniProt P36969)", "sequence (P36969 whole entry, looked up)": "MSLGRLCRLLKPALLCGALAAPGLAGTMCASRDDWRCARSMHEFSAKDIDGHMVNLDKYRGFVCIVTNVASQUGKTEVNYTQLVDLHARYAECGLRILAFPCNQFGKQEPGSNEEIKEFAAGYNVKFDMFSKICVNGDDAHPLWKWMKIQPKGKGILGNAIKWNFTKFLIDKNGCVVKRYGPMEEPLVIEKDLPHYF", "experiment": "Primary qHTS Assay for Inhibitors of Recombinant Selenoprotein Glutathione Peroxidase 4 (GPX4) (AID 1845192); also: nearly all actives have a fitted effect of over 65% in size; also: potency is read from the fitted curve at half-maximal effect; as to activity change, negative = inhibition: % is scaled to controls: 0 for no effect and ±100 for the full control effect", "settings": "recombinant GPX4, GR-coupled NADPH fluorescence, 15 min; series mostly up to 50 µM; activity change, negative = inhibition: at the top concentration", "in_short": "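qHTS, GR-coupled: GPX4 200 nM + cpd 30 min RT → GSH 1 mM, NADPH 0.5 mM, GR 100 nM → CHP 0.5 mM start; fluor 340/450 at t0 and t15 min; no-enzyme wells as control.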"}
{"compound": "O=C1c2cccc(O)c2C(=O)c2c(O)cccc21", "activity change, negative = inhibition": "0.0582% (inactive)"}
{"compound": "COc1ccc(O)cc1", "outcome": "inactive"}
{"compound": "FC(F)(F)C(Cl)Br", "note": "(stereo unspecified)", "activity change, negative = inhibition": "-7.15% (inactive)"}
{"compound": "CCN1CC(CCN2CCOCC2)C(c2ccccc2)(c2ccccc2)C1=O", "note": "(stereo unspecified)", "activity change, negative = inhibition": "-14% (inactive)"}
{"compound": "OCCN1C[C@H](O)[C@@H](O)[C@H](O)[C@H]1CO", "Potency": "inactive"}
{"compound": "C/C=C1\\[C@H]2C=C(C)C[C@]1(N)c1ccc(=O)[nH]c1C2", "activity change, negative = inhibition": "4.88% (inactive)"}
{"compound": "COc1ccc(NS(=O)(=O)c2ccc(N)cc2)nn1", "activity change, negative = inhibition": "-0.528% (inactive)"}
{"compound": "OC(CCN1CCCC1)(c1ccccc1)C1CCCCC1", "note": "(stereo unspecified)", "outcome": "inactive"}
{"compound": "C/C(=C(\\CCO)SS/C(CCO)=C(\\C)N(C=O)Cc1cnc(C)nc1N)N(C=O)Cc1cnc(C)nc1N", "activity change, negative = inhibition": "-30.9% (inactive)"}
{"compound": "CC(=O)Oc1cccc(C)c1", "activity change, negative = inhibition": "-8.95% (inactive)"}
{"compound": "OC[C@@H](O)[C@@H](O)[C@H](O)[C@H](O)CO", "activity change, negative = inhibition": "-0.371% (inactive)"}
{"compound": "CCCCCCCC(=O)OCC(O)CO", "note": "(stereo unspecified)", "outcome": "inactive"}
{"compound": "CCCCOC(=O)c1ccc(N)cc1", "activity change, negative = inhibition": "-8.35% (inactive)"}
{"compound": "COC(=O)N/N=C/c1c[n+]([O-])c2ccccc2[n+]1[O-]", "outcome": "inactive"}
{"compound": "Cc1cc(C)nc(NS(=O)(=O)c2ccc(N)cc2)n1", "activity change, negative = inhibition": "4.96% (inactive)"}
{"compound": "COc1ccccc1OC(=O)Oc1ccccc1OC", "outcome": "inactive"}
{"compound": "CC(=O)OCC(=O)[C@@]1(O)CC[C@H]2[C@@H]3CCC4=CC(=O)C=C[C@]4(C)[C@@]3(F)[C@@H](O)C[C@@]21C", "activity change, negative = inhibition": "0.46% (inactive)"}
{"compound": "CCN(CC)C(=O)c1cccc(C)c1", "activity change, negative = inhibition": "-1.38% (inactive)"}
{"compound": "CC1CCN(CCCC(=O)c2ccc(F)cc2)CC1", "outcome": "inactive"}
{"compound": "C[N+]1(C)CCCC(OC(=O)C(O)(c2ccccc2)c2ccccc2)C1", "note": "(stereo unspecified)", "outcome": "inactive"}
{"compound": "CN[C@@H]1[C@@H](O)[C@@H](O[C@@H]2[C@H](O)[C@H](O[C@H]3OC(CN)=CC[C@H]3N)[C@@H](N)C[C@H]2N)OCC1(C)O", "note": "(stereo partly specified)", "outcome": "inactive"}
{"compound": "O=C(OOC(=O)c1ccccc1)c1ccccc1", "activity change, negative = inhibition": "-1.26% (inactive)"}
{"compound": "CC(C)NC[C@@H](O)COc1ccc(CC(N)=O)cc1", "activity change, negative = inhibition": "-1.51% (inactive)"}
{"compound": "CCCCCOC(=O)Nc1nc(=O)n([C@@H]2O[C@H](C)[C@@H](O)[C@H]2O)cc1F", "Potency": "inactive"}
{"compound": "CCCCCCCCCCCCCCCCC(C(=O)O)C(O)(CC(=O)O)C(=O)O", "note": "(stereo unspecified)", "Potency": "4.47 µM (active)"}
{"compound": "CCCCCCCCCCCCCCCCCCO", "activity change, negative = inhibition": "2.39% (inactive)"}
{"compound": "C[C@@H](c1ncncc1F)C(O)(Cn1cncn1)c1ccc(F)cc1F", "note": "(stereo partly specified)", "outcome": "inactive"}
{"compound": "CC(C)(C)NCC(O)COc1cccc2c1CCC(=O)N2", "note": "(stereo unspecified)", "activity change, negative = inhibition": "-6.07% (inactive)"}
{"compound": "CC(=O)Nc1ccc(C(=O)O)cc1", "activity change, negative = inhibition": "4.65% (inactive)"}
{"compound": "CC[N+](CC)(CC(=O)Nc1c(C)cccc1C)Cc1ccccc1", "Potency": "inactive"}
{"compound": "O[C@@H]1CO[C@H]2[C@@H]1OC[C@@H]2O", "activity change, negative = inhibition": "1.74% (inactive)"}
{"compound": "Cc1ccsc1/C=C/C1=NCCCN1C", "outcome": "inactive"}
{"compound": "CO[C@@]1(NC(=O)C(C(=O)O)c2ccc(O)cc2)C(=O)N2C(C(=O)O)=C(CSc3nnnn3C)CO[C@@H]21", "note": "(stereo partly specified)", "activity change, negative = inhibition": "3.72% (inactive)"}
{"compound": "CN1C(=O)CC(c2ccccc2)C1=O", "note": "(stereo unspecified)", "activity change, negative = inhibition": "1.29% (inactive)"}
{"compound": "C[C@@H](N)C(=O)O", "outcome": "inactive"}
{"compound": "CC(=O)Nc1ccccc1", "outcome": "inactive"}
{"compound": "CCS(=O)(=O)CCn1c([N+](=O)[O-])cnc1C", "outcome": "inactive"}
{"test_system": "not listed separately", "experiment": "qHTS drug screen for cell cycle checkpoint inhibitors in PARPi-resistant BRCA-mutant ovarian cancer cell lines. (AID 1963452; calls by dose curve)", "settings": "PEO1/OlaR viability, CellTiter-Glo luminescence, 96 h; stronger effect = lower value", "in_short": "(§1)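 PEO1, PEO4 and PEO1/OlaR ovarian cancer cells, 600 per well, exposed 96 h at 37C to a dilution series. Viability read by CellTiter-Glo luminescence, normalized to DMSO and empty wells; activity summarized as Z-AUC.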"}
{"compound": "OCCN1C[C@H](O)[C@@H](O)[C@H](O)[C@H]1CO", "Z-AUC": "0.928 (inactive)"}
{"compound": "OC[C@@H](O)[C@@H](O)[C@H](O)[C@H](O)CO", "Z-AUC": "-0.605 (inactive)"}
{"compound": "CCCCCOC(=O)Nc1nc(=O)n([C@@H]2O[C@H](C)[C@@H](O)[C@H]2O)cc1F", "Z-AUC": "-0.294 (inactive)"}
{"test_system": "not listed separately", "experiment": "qHTS drug screen for cell cycle checkpoint inhibitors in PARPi-resistant BRCA-mutant ovarian cancer cell lines. (AID 1963452)", "settings": "PEO1/OlaR viability, CellTiter-Glo luminescence, 96 h; measured here: PEO1 parental Z-AUC; stronger effect = lower value", "in_short": "as §1"}
{"compound": "OCCN1C[C@H](O)[C@@H](O)[C@H](O)[C@H]1CO", "Z-AUC": 0.927}
{"compound": "OC[C@@H](O)[C@@H](O)[C@H](O)[C@H](O)CO", "Z-AUC": -0.476}
{"compound": "CCCCCOC(=O)Nc1nc(=O)n([C@@H]2O[C@H](C)[C@@H](O)[C@H]2O)cc1F", "Z-AUC": -0.525}
{"test_system": "not listed separately", "experiment": "qHTS drug screen for cell cycle checkpoint inhibitors in PARPi-resistant BRCA-mutant ovarian cancer cell lines. (AID 1963452)", "settings": "PEO1/OlaR viability, CellTiter-Glo luminescence, 96 h; measured here: PEO4 Z-AUC; stronger effect = lower value", "in_short": "as §1"}
{"compound": "OCCN1C[C@H](O)[C@@H](O)[C@H](O)[C@H]1CO", "Z-AUC": 1.11}
{"compound": "OC[C@@H](O)[C@@H](O)[C@H](O)[C@H](O)CO", "Z-AUC": -0.786}
{"compound": "CCCCCOC(=O)Nc1nc(=O)n([C@@H]2O[C@H](C)[C@@H](O)[C@H]2O)cc1F", "Z-AUC": -0.448}
